Tau fibril ThT: blocks human tau fibril formation measured by thioflavin T; P10636; 270,000 tested, 2.1% active; recombinant tau K18 P301L, heparin-induced fibrillization, ThT fluorescence; AID 1460; Potency, µM (doses to about 57.4 µM), inactives show top-dose activity, negative = inhibition, usual class: inhibitors; active means well fitted curve in the direction sought with a large enough effect; inconclusive means small, poorly fitted or top-dose-only effect, or another doubt; inactive means no such curve, though single readings can be large; an effect the other way counts as inactive or inconclusive; further: nearly all actives have a fitted effect of over 55% in size
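Heparin-induced (20 uM) aggregation of recombinant human K18 P301L tau, 15 uM unlabeled with 0.24 uM labeled, pH 7 acetate buffer, 6 hr at 37 C with compound. Fibrils quantified by 30 uM ThT fluorescence after 1 hr ambient incubation.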
JMJD2E inh: inhibitors of human JMJD2E histone demethylase; B2RXH2; JMJD2E catalytic domain, FDH-coupled NADH fluorescence (FDH is formaldehyde dehydrogenase); Potency, µM (titrated, usually from 57.1 µM), without a hit: at the top dose activity change, negative = inhibition, actives largely listed as inhibitors; 230,000 tested, 1.6% active;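 further: 0% = wells with enzyme and -100% = buffer wells without enzyme; nearly all actives have a fitted effect of over 50% in size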
Target sequence (B2RXH2 1-337 limits assumed): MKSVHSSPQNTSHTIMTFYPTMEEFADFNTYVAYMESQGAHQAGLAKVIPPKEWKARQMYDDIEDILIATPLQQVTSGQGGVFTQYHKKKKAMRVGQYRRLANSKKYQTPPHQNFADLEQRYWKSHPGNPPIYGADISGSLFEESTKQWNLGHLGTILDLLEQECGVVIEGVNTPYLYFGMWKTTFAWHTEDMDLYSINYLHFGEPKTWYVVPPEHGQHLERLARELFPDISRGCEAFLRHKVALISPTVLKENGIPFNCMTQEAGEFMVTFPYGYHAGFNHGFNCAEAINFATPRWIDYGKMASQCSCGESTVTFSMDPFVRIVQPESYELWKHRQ
ALDH1A1 block: blocks purified human ALDH1A1 activity. 220,000 tested, 7.3% active. Potency, µM (titrated, usually from 75.3 µM), for the others: at the highest dose activity, negative = inhibition, most hits filed as inhibitors. P00352. Purified ALDH1A1, NADH fluorescence, propionaldehyde substrate;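 further: plate controls were no enzyme wells and a reference inhibitor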
Tau fluor counter: counter-screen for tau fibril formation inhibitors | 280,000 tested, 0.93% active | AID 1463 | Potency, µM (doses to about 57.7 µM), for the others: at the top dose activity change, negative = decrease | tau K18 P301L Alexa594 fluorescence, heparin fibrillization; active means well fitted curve in the direction sought with a large enough effect; inconclusive means small, poorly fitted or top-dose-only effect, or another doubt; inactive means no such curve, though single readings can be large; an effect the other way counts as inactive or inconclusive; further: nearly all actives have a fitted effect of over 55% in size
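Human tau K18 P301L (15 uM unlabeled, 0.24 uM Alexa 594-labeled) in 100 mM sodium acetate pH 7 with 20 uM heparin, 6 hr at 37 C. ThT 30 uM added, 1 hr ambient; Alexa 594 FP and total fluorescence read at 555/632 nm.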
HPGD inh: inhibitors of human 15-hydroxyprostaglandin dehydrogenase (HPGD); purified HPGD, NADH fluorescence kinetic, PGE2 substrate; 150,000 tested, 4.3% active; P15428; Potency, µM, without a hit: top-dose activity change, negative = inhibition, hits mostly inhibitors; AID 894
Target sequence (P15428 whole entry, looked up): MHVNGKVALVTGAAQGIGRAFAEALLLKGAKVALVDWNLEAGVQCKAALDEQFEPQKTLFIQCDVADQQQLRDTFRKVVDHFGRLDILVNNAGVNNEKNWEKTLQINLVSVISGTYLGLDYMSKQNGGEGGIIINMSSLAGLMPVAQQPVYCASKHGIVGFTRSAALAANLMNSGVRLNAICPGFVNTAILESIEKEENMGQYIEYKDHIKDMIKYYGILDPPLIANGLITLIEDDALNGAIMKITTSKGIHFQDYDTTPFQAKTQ
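NADH formation kinetics: reaction with 30 uM PGE2 and 1 mM NAD+ (final), 20 nM enzyme, Tris-HCl pH 8 with Tween 20, after 15 min compound preincubation at room temperature. Fluorescence change, last versus first of five reads.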
Tau fibril FP: tau fibrillization inhibition (FP); Potency, µM (doses to about 57.7 µM), without a hit: at the highest dose activity, negative = inhibition, most hits filed as inhibitors; P10636; AID 1468; K18 P301L tau heparin fibrillization, Alexa594 FP, 6 h; 280,000 tested, 0.39% active; active means well fitted curve in the direction sought with a large enough effect; inconclusive means small, poorly fitted or top-dose-only effect, or another doubt; inactive means no such curve, though single readings can be large; an effect the other way counts as inactive or inconclusive; further: nearly all actives have a fitted effect of over 55% in size
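Heparin (20 uM) drove fibril formation of recombinant tau K18 P301L, 15 uM unlabeled with 0.24 uM Alexa 594 label, for 6 hr at 37 C in 100 mM sodium acetate pH 7. Fluorescence polarization (555/632 nm) read 1 hr after 30 uM ThT.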
Starred values were filed as active, the others as inactive; [ ] = remark or other dose. Hits are enriched below; roughly 9.9% of the tested compounds scored in any of these assays. Unless noted, the call rests on the fitted dose curve; in most records, active means well fitted inhibition curve with a large enough effect (not every such curve was filed as active); inconclusive means small, poorly fitted or top-dose-only effect, or another doubt; inactive means no such curve, though single readings can be large or run the other way. Unless noted, on the % scale 0 is the no-effect control and ±100 the full control effect; potency means the concentration at half of the fitted maximal effect.

For CC(C)c1nnc(NC(=O)CSc2nc3ccccc3s2)s1 the results were Tau fibril ThT inconclusive, JMJD2E inh -4%, ALDH1A1 block inconclusive, Tau fluor counter -18%, HPGD inh -22% and Tau fibril FP -10%.
For C=CCn1c(=O)/c(=C2/Sc3ccccc3N2CC)s/c1=C1/C(=O)NN=C1C the results were Tau fibril ThT 3%, JMJD2E inh 3%, ALDH1A1 block 20µM*, Tau fluor counter 9% and Tau fibril FP 9%.
For C[C@]12C[C@@](C)(C=C1/C=C/c1ccc(C(F)(F)F)cc1)C(=O)C[C@H]2c1ccc(C(F)(F)F)cc1 the results were Tau fibril ThT -3%, JMJD2E inh -2%, ALDH1A1 block -8%, Tau fluor counter -10%, HPGD inh -1% and Tau fibril FP -3%.
Screening O=C(NCc1ccco1)c1cccs1 returned Tau fibril ThT -4%, JMJD2E inh -4%, ALDH1A1 block inconclusive, Tau fluor counter 2%, HPGD inh 25µM* and Tau fibril FP 3%.
For CCN(c1ccccc1)S(=O)(=O)c1nnc(NC(=O)c2ccccc2)s1 the results were Tau fibril ThT 16µM*, Tau fluor counter -17% and Tau fibril FP 6%.
NC(=O)NC(=O)CC1S/C(=N/N=C2/NC(=O)CS2)NC1=O (stereo unspecified) was read as Tau fibril ThT -7%, JMJD2E inh 83%, ALDH1A1 block 1%, Tau fluor counter 6% and Tau fibril FP -4%.
S=c1[nH]nc(-c2ccncc2)n1/N=C/C=C/c1ccco1 was read as Tau fibril ThT inconclusive, JMJD2E inh -11%, ALDH1A1 block inconclusive, Tau fluor counter -23% and Tau fibril FP -4%.
Screening CCCN=C(N)NCCC[C@H](N)C(=O)O returned Tau fibril ThT -5%, JMJD2E inh inconclusive, ALDH1A1 block -4%, Tau fluor counter -5%, HPGD inh -7% and Tau fibril FP -7%.
CC(C)C1CC(=O)NC(SCC(=O)Nc2ccc(Br)cc2)=C1C#N (stereo unspecified) was read as Tau fibril ThT -4%, JMJD2E inh 13%, ALDH1A1 block 8.9µM*, Tau fluor counter inconclusive, HPGD inh -2% and Tau fibril FP 1%.
For Cc1ccccc1CSCC(=O)c1c(N)n(CC(C)C)c(=O)n(C)c1=O the results were Tau fibril ThT 6%, JMJD2E inh -5%, ALDH1A1 block 28µM*, Tau fluor counter 3%, HPGD inh -9% and Tau fibril FP 9%.
CCOC(=O)c1ccc(NC(=O)CC2Sc3ncnn3C2=O)cc1 (stereo unspecified) was read as Tau fibril ThT inconclusive, JMJD2E inh 1.8µM*, ALDH1A1 block 1µM*, Tau fluor counter -4%, HPGD inh 16µM* and Tau fibril FP 5%.
`Cc1ccc(C(=O)NC(=S)Nc2cccc(-c3nc4ccccc4s3)c2)cc1` gave Tau fibril ThT inconclusive, JMJD2E inh -13%, ALDH1A1 block 11µM*, Tau fluor counter -10%, HPGD inh -8% and Tau fibril FP -3%.
For COc1ccc2[nH]c3c(N4CC(C)OC(C)C4)ncnc3c2c1 (stereo unspecified) the results were Tau fibril ThT -25%, JMJD2E inh inconclusive, ALDH1A1 block inconclusive, Tau fluor counter -14%, HPGD inh inconclusive and Tau fibril FP 9%.
`COc1ccc(CCNC(=O)c2csc3c2CCCC3)cc1` gave Tau fibril ThT -9%, JMJD2E inh -7%, ALDH1A1 block 0.79µM*, Tau fluor counter -7% and Tau fibril FP 8%.
O=C(Nc1nc(N2C(=O)c3ccccc3C2=O)n(-c2ccccc2)n1)c1ccccc1 was read as Tau fibril ThT -8%, JMJD2E inh -20%, ALDH1A1 block 3%, Tau fluor counter -1%, HPGD inh -16% and Tau fibril FP -1%.
`COc1ccc(NS(=O)(=O)c2ccc(NC(=S)NC(=O)c3ccc(Br)cc3)cc2)nn1` gave Tau fibril ThT -17%, JMJD2E inh -1%, ALDH1A1 block inconclusive, Tau fluor counter -6%, HPGD inh -12% and Tau fibril FP 6%.
Screening COc1ccc(-c2nc(SCC(=O)Nc3ccc4c(c3)OCCO4)c(-c3ccc(C)cc3)[nH]2)cc1OC returned Tau fibril ThT inconclusive, Tau fluor counter 7.9µM*[quencher] and Tau fibril FP 14%.
Screening CC(C)(C)NS(=O)(=O)c1cnc(Cl)c(Cl)c1 returned Tau fibril ThT -5%, JMJD2E inh 2%, ALDH1A1 block 32µM*, Tau fluor counter -4%, HPGD inh -5% and Tau fibril FP -7%.
Screening Cn1c(=O)c2c(nc(SCc3cccnc3)n2Cc2ccccc2)n(C)c1=O returned Tau fibril ThT -8%, JMJD2E inh -6%, ALDH1A1 block 22µM*, Tau fluor counter -9%, HPGD inh -22% and Tau fibril FP -3%.
`COc1ccc(C(=O)c2sc3nc(-c4ccc(F)cc4)ccc3c2N)cc1` gave Tau fibril ThT inconclusive, Tau fluor counter inconclusive and Tau fibril FP -11%.
`Cc1ccc(-c2csc(=S)n2CC(=O)OCC(=O)NC(C)C(C)C)cc1` (stereo unspecified) gave Tau fibril ThT -13%, JMJD2E inh -3%, ALDH1A1 block 1.6µM*, Tau fluor counter -10%, HPGD inh -15% and Tau fibril FP 0%.
`CCOC(=O)c1ccc(CNC(=O)c2cc(C(C)(C)C)oc2C)o1` gave Tau fibril ThT -14%, JMJD2E inh 4%, ALDH1A1 block 25µM*, Tau fluor counter -1%, HPGD inh -6% and Tau fibril FP -1%.
For O=C(NCCCn1ccnc1)c1ccc(N2CCCCC2)c([N+](=O)[O-])c1 the results were Tau fibril ThT inconclusive, JMJD2E inh 5%, ALDH1A1 block 7.9µM*, Tau fluor counter -2% and Tau fibril FP 8%.
Screening Cc1ccc(-n2c(C)cc(C=C3C(=O)CC(C)(C)CC3=O)c2C)cc1 returned Tau fibril ThT -11%, JMJD2E inh -6%, ALDH1A1 block 0.89µM*, Tau fluor counter 5%, HPGD inh inconclusive and Tau fibril FP 2%.
CN1CCN(/C=N/c2sc3c(c2C#N)CCCCC3)CC1 was read as Tau fibril ThT -16%, JMJD2E inh 5%, ALDH1A1 block 10µM*, Tau fluor counter -18%, HPGD inh -16% and Tau fibril FP 7%.
Screening COc1cc(-c2nc3cccc(C)n3c2Nc2ccc3c(c2)OCCO3)ccc1O returned Tau fibril ThT inconclusive, Tau fluor counter 18µM*[quencher] and Tau fibril FP 4%.

Bioassay records deposited in PubChem by National Center for Advancing Translational Sciences (NCATS).
